Data published in PubChem BioAssay (Tox21).
Results filed as inconclusive are left out. A call without a number means that no potency is given here. More than one record can exist for a structure, and the calls need not agree. The source made the active and inactive calls. Calls come from the whole dose curve.

Each molecule was assayed against Acetylcholinesterase (Homo sapiens) (UniProt P22303) (assay: Acetylcholinesterase (AChE) small molecule antagonists: colormetric cell-based qHTS assay (AID 1347395; note: nearly all actives have a fitted effect of over 30% in size)). Details: SH-SY5Y cells AChE activity, colorimetric (Ellman); series mostly up to 115 µM.
Sequence of Acetylcholinesterase (Homo sapiens) (P22303 whole entry, looked up): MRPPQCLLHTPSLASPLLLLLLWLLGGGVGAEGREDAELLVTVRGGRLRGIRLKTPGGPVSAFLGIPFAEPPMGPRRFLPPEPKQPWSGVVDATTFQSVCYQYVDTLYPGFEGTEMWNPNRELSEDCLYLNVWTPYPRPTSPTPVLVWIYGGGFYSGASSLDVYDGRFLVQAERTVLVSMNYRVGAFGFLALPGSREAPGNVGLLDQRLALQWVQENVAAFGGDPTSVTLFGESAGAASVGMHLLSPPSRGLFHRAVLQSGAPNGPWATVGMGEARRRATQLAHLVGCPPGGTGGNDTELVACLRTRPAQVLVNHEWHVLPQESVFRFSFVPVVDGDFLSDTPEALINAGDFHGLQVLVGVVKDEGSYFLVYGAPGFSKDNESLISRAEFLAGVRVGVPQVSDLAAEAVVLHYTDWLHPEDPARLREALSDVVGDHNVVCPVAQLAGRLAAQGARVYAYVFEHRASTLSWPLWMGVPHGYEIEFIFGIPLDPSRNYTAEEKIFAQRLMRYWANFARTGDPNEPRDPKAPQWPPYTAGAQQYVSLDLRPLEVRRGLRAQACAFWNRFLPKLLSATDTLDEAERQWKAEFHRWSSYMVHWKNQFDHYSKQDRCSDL
Outline: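 Cells (SH-SY5Y, 2,000 per well) are seeded and left overnight at 37 C. Compound is added for 30 min, then DTNB and acetylthiocholine for a further 90 min at 37 C before absorbance-based thiocholine detection.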
Potency is the fitted concentration of half-maximal effect.

Compound	Potency	activity, negative = inhibition
O=Cc1ccc(Cl)c([N+](=O)[O-])c1	39.9 µM (active)	
CCc1oc2ccccc2c1C(=O)c1cc(I)c(O)c(I)c1	inactive	
CCOC(=O)c1ccc(N)cc1	inactive	
CC(C)OC(=O)CCC(=O)OC(C)C	inactive	
CCCc1cc(=O)[nH]c(=S)[nH]1	inactive	
Nc1ccc(O)c(C(=O)O)c1	inactive	
CC1=CC(C)(C)Nc2ccccc21	inactive	
CCSC(=O)N(CC(C)C)CC(C)C	inactive	
NC(N)=NS(=O)(=O)c1ccc(N)cc1	inactive	
O=C(O)CONC(=O)c1ccccc1	inactive	
C=C[C@](C)(O)CC[C@@H]1[C@@]2(C)CCCC(C)(C)[C@@H]2CC[C@@]1(C)O	inactive	
CC(=O)Nc1ccc(C)cc1	inactive	
Cc1ccc(S(=O)(=O)NC(=O)NC2CCCCC2)cc1	inactive	
CC[C@H]1OC(=O)[C@H](C)[C@@H](O[C@H]2C[C@@](C)(OC)[C@@H](O)[C@H](C)O2)[C@H](C)[C@@H](O[C@@H]2O[C@H](C)C[C@H](N(C)C)[C@H]2O)[C@](C)(O)C[C@@H](C)CN(C)[C@H](C)[C@@H](O)[C@]1(C)O	inactive	
CC[C@@H]([C@H](C)O)n1ncn(-c2ccc(N3CCN(c4ccc(OC[C@@H]5CO[C@@](Cn6cncn6)(c6ccc(F)cc6F)C5)cc4)CC3)cc2)c1=O	inactive	
OC1(c2ccc(Cl)c(C(F)(F)F)c2)CCN(CCCC(c2ccc(F)cc2)c2ccc(F)cc2)CC1	inactive	
CCC(C)(C)C	inactive	
Nc1ccc(/C=C/c2ccc(N)cc2S(=O)(=O)O)c(S(=O)(=O)O)c1		-0.352% [at 0.435 µM] (inactive)
CCC(=O)Nc1cccc(N)c1	inactive	
CCN1CCN(c2cc(-c3ccc(F)cc3)c3c(n2)CCCCCC3)CC1		2.78% [at 23.6 µM] (inactive)

Compound	Potency	activity, negative = inhibition
CCN(CC)c1ccc(C(=O)c2ccccc2C(=O)O)c(O)c1	inactive	
O=C(O)Cc1ccc(-c2ccccc2)cc1	inactive	
O=C(O)C1=NN(c2ccc(S(=O)(=O)O)cc2)C(=O)C1	inactive	
C[C@]12C=CC(=O)C=C1CC[C@@H]1[C@@H]2C(=O)C[C@@]2(C)[C@H]1CC[C@]2(O)C(=O)CO	inactive	
C=CC(=O)NC(C)(C)CS(=O)(=O)O	inactive	
CC/C=C(\C(=O)N[C@@H]1C(=O)N2C(C(=O)OCOC(=O)C(C)(C)C)=C(COC(N)=O)CS[C@H]12)c1csc(N)n1	inactive	
O=C1O[C@H]([C@@H](O)CO)C(O)=C1O	inactive	
O=C1C=CC(=O)O1	inactive	
Nc1ncnc2c1ncn2[C@@H]1O[C@H](CO)[C@@H](O)[C@H]1O	inactive	
CCCCC=O	inactive	
O=P(O)(OCc1ccccc1)OCc1ccccc1	inactive	
CC1=NN(c2ccccc2)C(=O)C1	inactive	
O=c1[nH]cnc2[nH]ncc12	inactive	
COC(=O)[C@H]1[C@H]2C[C@@H]3c4[nH]c5cc(OC)ccc5c4CCN3C[C@H]2C[C@@H](OC(=O)c2cc(OC)c(OC)c(OC)c2)[C@@H]1OC	inactive	
CCOC(=O)C1=C(C)NC(C)=C(C(=O)OC)C1c1cccc([N+](=O)[O-])c1 (stereo not given)	inactive	
OCC1(CO)COCOC1	inactive	
COCCCOc1cc(C[C@@H](C[C@H](N)[C@@H](O)C[C@H](C(=O)NCC(C)(C)C(N)=O)C(C)C)C(C)C)ccc1OC	inactive	
C[Si](C)(CCCN)O[Si](C)(C)CCCN	inactive	
Oc1cccc2[nH]ccc12	inactive	
Oc1ccc(OCc2ccccc2)cc1	inactive	

What follows are molecules tested against Acetylcholinesterase (Homo sapiens) (UniProt P22303) (assay: Acetylcholinesterase (AChE) small molecule antagonists: enzyme-based qHTS assay (AID 1347397; note: nearly all actives have a fitted effect of over 55% in size)). Details: Potency: AChE enzyme activity inhibition; outcome: AChE enzyme activity inhibition; series mostly up to 115 µM.
Outline: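 rhAChE 50 mU/mL (dispensed) + cpd or DMSO, 30 min RT; add DTNB/acetylthiocholine cocktail, 10 min RT; colorimetric thiocholine readout. qHTS, 1536-well format.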

Compound	Potency	activity change, negative = inhibition
O=Cc1ccc(Cl)c([N+](=O)[O-])c1	inactive	
CCc1oc2ccccc2c1C(=O)c1cc(I)c(O)c(I)c1	inactive	
CCOC(=O)c1ccc(N)cc1	inactive	
CC(C)OC(=O)CCC(=O)OC(C)C	inactive	
CCCc1cc(=O)[nH]c(=S)[nH]1	inactive	
Nc1ccc(O)c(C(=O)O)c1	inactive	
CC1=CC(C)(C)Nc2ccccc21	inactive	
CCSC(=O)N(CC(C)C)CC(C)C	inactive	
NC(N)=NS(=O)(=O)c1ccc(N)cc1	inactive	
O=C(O)CONC(=O)c1ccccc1	inactive	
C=C[C@](C)(O)CC[C@@H]1[C@@]2(C)CCCC(C)(C)[C@@H]2CC[C@@]1(C)O	inactive	
CC(=O)Nc1ccc(C)cc1	inactive	
Cc1ccc(S(=O)(=O)NC(=O)NC2CCCCC2)cc1	inactive	
CC[C@H]1OC(=O)[C@H](C)[C@@H](O[C@H]2C[C@@](C)(OC)[C@@H](O)[C@H](C)O2)[C@H](C)[C@@H](O[C@@H]2O[C@H](C)C[C@H](N(C)C)[C@H]2O)[C@](C)(O)C[C@@H](C)CN(C)[C@H](C)[C@@H](O)[C@]1(C)O	inactive	
CC[C@@H]([C@H](C)O)n1ncn(-c2ccc(N3CCN(c4ccc(OC[C@@H]5CO[C@@](Cn6cncn6)(c6ccc(F)cc6F)C5)cc4)CC3)cc2)c1=O	inactive	
OC1(c2ccc(Cl)c(C(F)(F)F)c2)CCN(CCCC(c2ccc(F)cc2)c2ccc(F)cc2)CC1	inactive	
CCC(C)(C)C	inactive	
Nc1ccc(/C=C/c2ccc(N)cc2S(=O)(=O)O)c(S(=O)(=O)O)c1		-0.809% [at 0.435 µM] (inactive)
CCC(=O)Nc1cccc(N)c1	inactive	
CCN1CCN(c2cc(-c3ccc(F)cc3)c3c(n2)CCCCCC3)CC1		1.01% [at 23.6 µM] (inactive)

Compound	Potency	activity change, negative = inhibition
CCN(CC)c1ccc(C(=O)c2ccccc2C(=O)O)c(O)c1	inactive	
O=C(O)Cc1ccc(-c2ccccc2)cc1	inactive	
O=C(O)C1=NN(c2ccc(S(=O)(=O)O)cc2)C(=O)C1	inactive	
C[C@]12C=CC(=O)C=C1CC[C@@H]1[C@@H]2C(=O)C[C@@]2(C)[C@H]1CC[C@]2(O)C(=O)CO	inactive	
C=CC(=O)NC(C)(C)CS(=O)(=O)O	inactive	
CC/C=C(\C(=O)N[C@@H]1C(=O)N2C(C(=O)OCOC(=O)C(C)(C)C)=C(COC(N)=O)CS[C@H]12)c1csc(N)n1	inactive	
O=C1O[C@H]([C@@H](O)CO)C(O)=C1O	inactive	
O=C1C=CC(=O)O1	inactive	
Nc1ncnc2c1ncn2[C@@H]1O[C@H](CO)[C@@H](O)[C@H]1O	inactive	
CCCCC=O	inactive	
O=P(O)(OCc1ccccc1)OCc1ccccc1	inactive	
CC1=NN(c2ccccc2)C(=O)C1	35.8 µM (active) and inactive	
O=c1[nH]cnc2[nH]ncc12	inactive	
COC(=O)[C@H]1[C@H]2C[C@@H]3c4[nH]c5cc(OC)ccc5c4CCN3C[C@H]2C[C@@H](OC(=O)c2cc(OC)c(OC)c(OC)c2)[C@@H]1OC	inactive	
CCOC(=O)C1=C(C)NC(C)=C(C(=O)OC)C1c1cccc([N+](=O)[O-])c1 (stereo not given)	inactive	
OCC1(CO)COCOC1	inactive	
COCCCOc1cc(C[C@@H](C[C@H](N)[C@@H](O)C[C@H](C(=O)NCC(C)(C)C(N)=O)C(C)C)C(C)C)ccc1OC	inactive	
C[Si](C)(CCCN)O[Si](C)(C)CCCN	inactive	
Oc1cccc2[nH]ccc12	inactive	
Oc1ccc(OCc2ccccc2)cc1	inactive	
